Screens from PubChem.
Only some compounds are listed: those with a hit (about 0.5% of all), similar ones and a draw of the others.
phage Ecoli inh – E. coli growth loss with phage present; inhibition, % at 11.9 µM; 360,000 compounds, 0.26% hits; growth absorbance; in the data active = inhibition above about 11%
E coli growth-1 – blocks Escherichia coli growth | OD600, 23 h; active compounds read low | OD600 absorbance (no concentration beside the values) | 330,000 compounds, 0.21% hits | AID 1053175;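 active = OD600 absorbance below the run mean of sample wells minus 3.6 SD, in any replicate, cut at about 0.56 in these data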
E coli growth-2 – bacterial growth inhibition, counter-screen for AddAB inhibitors | E. coli V3065 growth, OD600 absorbance, 18 h | inhibition, % at 11.9 µM | 330,000 compounds, 0.27% hits | AID 449728;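 active = inhibition above the campaign's mean inhibition across all tested compounds plus 3 SD, cut at about 9.9% in these data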;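 also: uninfected addAB+ strain grown without phage in ampicillin broth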
AddAB inh – less growth of phage-infected E. coli with AddAB | inhibition, % at 11.9 µM | 330,000 compounds, 0.29% hits | E. coli expressing H. pylori AddAB, absorbance growth | AID 435030; in the data active = inhibition above about 12%
Tat transport – E. coli Tat transport inhibition. AID 488895. E. coli MC4100 TorA-mCherry Tat export, fluorescence. 340,000 compounds, 0.036% hits. inhibition, % at 10 µM;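 active = mean replicate inhibition at least 50% and at least half of replicates individually reaching 50%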;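 also: exported cargo escapes ClpAP degradation while cytoplasmic cargo is degraded and loses fluorescence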
AddAB conf – growth loss of T4-infected E. coli expressing H. pylori AddAB, confirmed | 880 compounds, 64% hits | shares compounds with AddAB inh | inhibition, % at 11.9 µM | E. coli V3065 expressing H. pylori AddAB, T4 phage, OD; T4 phage with gene 2 nonsense mutations;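 active = mean inhibition above a set limit taken from the earlier primary screen, cut at about 13% in these data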;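 also: higher means less bacterial growth since AddAB block lets phage replicate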
RecBCD counter – AddAB counter-screen: growth loss of RecBCD+ E. coli infected with mutant T4 phage; 880 compounds, 73% hits; E. coli V66 + mutant T4 phage, OD growth; inhibition, % at 11.9 µM; AID 488955; shares compounds with AddAB inh;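 active = mean inhibition above the mean of solvent-only control wells plus 3 SD, cut at about 4% in these data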;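 also: optical density read after an 18 h incubation at 37 °C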
Bact viability – counter-screen: bacterial growth inhibition | bacterial viability, absorbance (AddAB counterscreen) | AID 488956 | shares compounds with AddAB inh | 880 compounds, 35% hits | inhibition, % at 11.9 µM; in the data active = inhibition above about 25%
Numbers stand for hits.

What do the screens show for `O=C(NCc1ccco1)c1ccc([N+](=O)[O-])o1`?
phage Ecoli inh: inactive; E coli growth-2: inactive; AddAB inh: 35; Tat transport: inactive; AddAB conf: 76; RecBCD counter: 6.6; Bact viability: inactive

How did CC(=O)N1N=C(c2cccc(NS(C)(=O)=O)c2)CC1c1cccs1 (configuration not stated) do in these assays?
phage Ecoli inh: inactive; E coli growth-1: inactive; E coli growth-2: inactive; AddAB inh: inactive; Tat transport: inactive

Results for O=C(NN=C/C(Br)=C\c1ccccc1)c1ccc2nc[nH]c2c1 ?
E coli growth-1: inactive

Results for O=C(N/N=C/c1ccc([N+](=O)[O-])o1)C1CCCC1 ?
phage Ecoli inh: inactive; E coli growth-2: inactive; AddAB inh: 12; Tat transport: inactive; AddAB conf: 74; RecBCD counter: 5.0; Bact viability: inactive

How did Cc1cc(SCC(=O)N/N=C/c2ccc(O)c(O)c2O)c(C)cc1Br do in these assays?
phage Ecoli inh: 17; E coli growth-2: 18; AddAB inh: 16; Tat transport: inactive; AddAB conf: inactive; RecBCD counter: 10; Bact viability: inactive

What do the screens show for `Cn1c(OCc2cccnc2)nc2c1c(=O)n(Cc1ccc(Br)cc1)c(=O)n2C`?
phage Ecoli inh: inactive; E coli growth-1: inactive; E coli growth-2: 84; AddAB inh: 23; Tat transport: inactive; AddAB conf: inactive; RecBCD counter: inactive; Bact viability: inactive

What do the screens show for `O=C(N/N=C/C(Br)=C\c1ccccc1)c1ccc2nc[nH]c2c1`?
phage Ecoli inh: inactive; E coli growth-2: inactive; AddAB inh: 12; Tat transport: inactive; AddAB conf: inactive; RecBCD counter: inactive; Bact viability: inactive

What do the screens show for `O=[N+]([O-])c1[nH]cnc1/C=C/c1ccccc1`?
phage Ecoli inh: inactive; E coli growth-1: inactive; E coli growth-2: inactive; AddAB inh: inactive; Tat transport: inactive

How did Clc1ncccc1OCc1ccccc1 do in these assays?
phage Ecoli inh: inactive; E coli growth-1: inactive; E coli growth-2: inactive; AddAB inh: inactive; Tat transport: inactive

Results for COc1ccc(C(NC(=O)C(C)C)c2ccc3cccnc3c2O)cc1 (configuration not stated) ?
phage Ecoli inh: 25; E coli growth-1: inactive; E coli growth-2: 26; AddAB inh: 26; Tat transport: inactive; AddAB conf: 26; RecBCD counter: 24; Bact viability: inactive

How did CCOc1ccc(C2c3c(oc4ccccc4c3=O)C(=O)N2CCCN2CCOCC2)cc1OCC (configuration not stated) do in these assays?
phage Ecoli inh: inactive; E coli growth-1: inactive; E coli growth-2: inactive; AddAB inh: inactive; Tat transport: inactive

What do the screens show for `Cc1cccc(NC(=S)N=C(N)Nc2nc(C)c3ccc(C)cc3n2)c1`?
E coli growth-1: inactive

How did CCCCn1c(SCC(=O)c2ccc(O)c(O)c2)nc2ccsc2c1=O do in these assays?
E coli growth-1: inactive; E coli growth-2: inactive; AddAB inh: 15; Tat transport: inactive; AddAB conf: inactive; RecBCD counter: 4.7; Bact viability: inactive

Results for CN(C)N=Nc1nc[nH]c1C(N)=O ?
phage Ecoli inh: inactive; E coli growth-1: inactive; E coli growth-2: 12; AddAB inh: 18; Tat transport: inactive; AddAB conf: 74; RecBCD counter: 4.0; Bact viability: 40

How did CN(CCc1ccccn1)c1ccccc1 do in these assays?
phage Ecoli inh: inactive; E coli growth-1: inactive; Tat transport: inactive

Results for O=[N+]([O-])c1ccc(O)c2cccnc12 ?
phage Ecoli inh: inactive; E coli growth-1: inactive; E coli growth-2: inactive; AddAB inh: inactive; Tat transport: inactive

Results for O=c1c2ccccc2nc(/C=C/c2ccc([N+](=O)[O-])cc2)n1CCCO ?
phage Ecoli inh: inactive; E coli growth-1: inactive; E coli growth-2: inactive; AddAB inh: inactive; Tat transport: inactive

What do the screens show for `CCCCC(=O)NC(c1ccc(OC)cc1)c1ccc2cccnc2c1O` (configuration not stated)?
phage Ecoli inh: inactive

Results for CNC(=O)Nc1cccc(C(F)(F)F)c1 ?
phage Ecoli inh: inactive; E coli growth-1: inactive; E coli growth-2: inactive; AddAB inh: inactive; Tat transport: inactive

What do the screens show for `N#Cc1ccc(NC(=O)C2CC(c3ccc(F)cc3)=NO2)cc1` (configuration not stated)?
phage Ecoli inh: inactive; E coli growth-1: inactive; E coli growth-2: inactive; AddAB inh: inactive; Tat transport: inactive

What do the screens show for `CCC[C@@H](CN1CCC[C@H]1CN1C(N)=NC[C@H]1CC(C)C)N1C[C@@H]([C@H](C)CC)N(CCc2ccc(Cl)c(Cl)c2)C1=N`?
phage Ecoli inh: inactive; E coli growth-1: 0.078; E coli growth-2: 16; AddAB inh: 13; Tat transport: inactive; AddAB conf: inactive; RecBCD counter: inactive; Bact viability: inactive

Results for CC(C)N1C(=O)C2C(c3ccccc3O)NC(C)(C(=O)O)C2C1=O (configuration not stated) ?
phage Ecoli inh: inactive; E coli growth-1: inactive; E coli growth-2: inactive; AddAB inh: 15; Tat transport: inactive; AddAB conf: inactive; RecBCD counter: inactive; Bact viability: inactive

Results for CCCC(=O)NC(c1ccccc1Cl)c1ccc2cccnc2c1O (configuration not stated) ?
phage Ecoli inh: 26; E coli growth-2: 35; AddAB inh: 34; Tat transport: inactive; AddAB conf: 29; RecBCD counter: 27; Bact viability: 26

Results for COc1ccc(OC)c(C2CC(=O)C(C)C(c3cc(OC)ccc3OC)N2)c1 (configuration not stated) ?
phage Ecoli inh: inactive; E coli growth-1: inactive; E coli growth-2: 11; AddAB inh: 13; Tat transport: inactive; AddAB conf: inactive; RecBCD counter: inactive; Bact viability: inactive

Results for CC(Sc1ccsc1[N+](=O)[O-])C(=O)NCc1ccco1 (configuration not stated) ?
phage Ecoli inh: inactive; E coli growth-1: inactive; E coli growth-2: inactive; AddAB inh: 14; Tat transport: inactive; AddAB conf: 23; RecBCD counter: inactive; Bact viability: inactive

Results for Cc1cc(Nc2ccccc2)nc(NCc2ccccc2)n1 ?
phage Ecoli inh: inactive; E coli growth-1: inactive; E coli growth-2: inactive; AddAB inh: inactive; Tat transport: inactive

What do the screens show for `O=C(NCc1cccnc1)c1ccc([N+](=O)[O-])o1`?
phage Ecoli inh: 17; E coli growth-1: 0.5; E coli growth-2: 13; AddAB inh: 17; Tat transport: inactive; AddAB conf: 71; RecBCD counter: 7.9; Bact viability: inactive
